# Bioassay records deposited in PubChem BioAssay by National Center for Advancing Translational Sciences (NCATS).
# This is a sample that favours compounds with a hit; in the whole collection about 6.1% have one here.
# S2 tox – Viability Counterscreen for Primary qHTS for Inhibitors of ATXN expression. Potency, µM (highest dose often 56.7 µM), actives largely listed as cytotoxic. actives 0.49% (n = 400,000). S2 cells (HEK-293 line with an ATXN2-luciferase reporter) viability, CellTiter-Fluor protease fluorescence, 24 h; further: nearly all actives have a fitted effect of over 40% in size
# RORg inh – qHTS for inhibitors of ROR gamma transcriptional activity | Potency, µM (titrated, usually from 53.6 µM), for inactives: top-dose activity change, negative = inhibition, usual class: inhibitors | AID 2551, 2010 | Nuclear receptor ROR-gamma (Mus musculus), P51450 | actives 5.4% (n = 310,000) | Drosophila S2 Gal4-RORgamma UAS-luciferase reporter, 20 h; further: on the % scale 0 is the no-effect control and ±100 the full control effect; nearly all actives have a fitted effect of over 60% in size
# Target sequence (P51450 whole entry, looked up, the tested form may be a part): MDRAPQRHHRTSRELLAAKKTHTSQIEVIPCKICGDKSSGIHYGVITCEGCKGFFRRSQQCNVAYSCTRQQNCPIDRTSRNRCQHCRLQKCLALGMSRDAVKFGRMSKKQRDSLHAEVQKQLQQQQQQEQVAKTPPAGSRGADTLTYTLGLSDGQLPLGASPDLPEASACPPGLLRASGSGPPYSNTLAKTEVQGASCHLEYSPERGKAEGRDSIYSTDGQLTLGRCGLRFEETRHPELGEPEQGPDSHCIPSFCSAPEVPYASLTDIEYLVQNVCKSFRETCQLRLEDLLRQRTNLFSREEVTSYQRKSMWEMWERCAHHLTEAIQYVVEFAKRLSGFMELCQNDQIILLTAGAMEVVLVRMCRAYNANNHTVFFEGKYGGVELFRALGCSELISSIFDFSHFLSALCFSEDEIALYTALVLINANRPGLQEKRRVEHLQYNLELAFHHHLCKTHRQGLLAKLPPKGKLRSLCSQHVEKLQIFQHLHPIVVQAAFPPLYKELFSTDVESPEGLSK
#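 A Gal4/UAS one-hybrid system in insect cells: metallothionein-promoter Gal4–ROR gamma fusion plus Photinus luciferase reporter. Copper sulfate 700 uM final, 20 hr ambient incubation, luminescent detection after 10 min with reagent.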
# VP16 counter – VP16 counterscreen qHTS for inhibitors of ROR gamma transcriptional activity. Drosophila S2 Gal4-VP16 UAS-luciferase, luminescence, 20 h. Potency, µM (series often up to 53.6 µM), for inactives: at the top dose activity, negative = inhibition, actives largely listed as inhibitors. actives 3.5% (n = 310,000);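 further: Gal4-VP16 expression switched on by copper sulfate through the metallothionein promoter; on the % scale 0 is the no-effect control and ±100 the full control effect; nearly all actives have a fitted effect of over 50% in size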
# ATXN2 expr inh – Primary qHTS for Inhibitors of ATXN expression; HEK-293 ATXN2-luciferase reporter, luminescence, 24 h; Potency, µM (highest dose often 57 µM), inactives show at the top dose activity change, negative = inhibition, hits mostly inhibitors; actives 0.72% (n = 360,000); AID 1745845, 2022; further: on the % scale 0 is the no-effect control and ±100 the full control effect; nearly all actives have a fitted effect of over 55% in size
#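 ATXN2-luciferase reporter cells (luciferase flanked by upstream and downstream ATXN2 gene portions) were treated 24 h at 37 °C with compounds at up to 57 uM. SteadyGlo luminescence gave expression; GF-AFC fluorescence gave viability.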
# HepG2 viability – qHTS for Inhibitors of TGF-b: Cytotox Counterscreen | AID 588856, 2011 | Potency, µM (series often up to 46.1 µM), for the others: at the highest dose activity change, negative = cytotoxicity, usual class: cytotoxic | HepG2 CAGA-GFP viability, ATP luminescence, 18 h | actives 0.76% (n = 410,000)
#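 HepG2 CAGA-GFP cells (1000/well, DMEM with 1% FBS) received compound, then TGF-beta at 500 pg/mL final, and were incubated 18 hours at 37 degrees C. Viability was read by CellTiter-Glo luminescence. Media-only wells were set as complete cell-killing and DMSO as no toxicity.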
# TGFb SMAD3 inh – qHTS for Inhibitors of TGF-b; HepG2 CAGA-GFP TGF-b/SMAD3 reporter, GFP fluorescence, 18 h; TGF-beta stimulated, 500 pg/mL final; Potency, µM (doses to about 46.1 µM), for inactives: at the top dose activity, negative = inhibition, usual class: inhibitors; actives 1.2% (n = 410,000); further: on the % scale 0 is the no-effect control and ±100 the full control effect; nearly all actives have a fitted effect of over 65% in size
#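 First, reporter cells (HEPG2 CAGA-GFP) rested 2 h at 37 degrees C. Next, compounds were pinned in and TGF-beta added to 500 pg/mL final. After 18 h, GFP was imaged per cell and summed per well.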
# Starred values were filed as active, the others as inactive; i = inactive; ? = inconclusive; nt = not tested or not shown. The call rests on the fitted dose curve; in most records, active means well fitted curve in the direction sought with a large enough effect; inconclusive means small, poorly fitted or top-dose-only effect, or another doubt; inactive means no such curve, though single readings can be large; an effect the other way counts as inactive or inconclusive. Potency means the concentration at half of the fitted maximal effect.
SMILES,S2 tox,RORg inh,VP16 counter,ATXN2 expr inh,HepG2 viability,TGFb SMAD3 inh
CC(C)(C)c1ccc(S(=O)(=O)Nc2ccc(C(O)(C(F)(F)F)C(F)(F)F)cc2)cc1,18µM*,nt,nt,?,20µM*,13µM*
CCOc1ccc(-c2c(C)nn3c(-c4ccccc4)c(C(=O)NCCOC)cnc23)cc1OCC,i,nt,nt,-2%,0%,14%
O=C(NCC1CCC2(CCN(Cc3cccn3-c3ccc(Cl)cn3)CC2)O1)c1ccccc1 (centres undefined),i,nt,nt,nt,nt,nt
CC1(c2ccc(OC(F)F)cc2)NC(=O)N(/N=C/c2c(O)ccc3ccccc23)C1=O (centres undefined),i,?,14µM*,-21%,-118%,?
NNc1nc(Nc2ccccc2)nc(N2CCCCC2)n1,i,5µM*,7.1µM*,5%,-7%,3%
COc1cccc(NC(=O)C2CCCN(c3ncnc4onc(-c5ccc(F)cc5)c34)C2)c1 (centres undefined),i,nt,nt,1%,-26%,-26%
CCc1[nH]c(=O)[nH]c1C(C)S(=O)(=O)c1ccc(C)cc1 (centres undefined),i,14µM*,?,0%,19%,7%
CCCCCCOc1ccc(C(=N)N(CCCC)CCCC)c2ccccc12,nt,?,22µM*,nt,nt,nt
Cc1cccc(NC(=S)NC(=O)c2ccc(-c3ccccc3)cc2)n1,i,4µM*,?,52%,-13%,7%
CC(/C=C/c1ccc(N(C)C)cc1)=N/N=C1/NC(=O)CC(C(=O)Nc2ccc(Cl)cc2)S1 (centres undefined),?,2.5µM*,8.9µM*,26%,-38%,10µM*
CC(=O)NC(=S)Nc1ccc(NC(=O)c2cccs2)cc1,i,44%,29%,34%,-32%,0%
COc1ccccc1OC(C)C(=O)N1CCN(CCc2ccccn2)CC1 (centres undefined),i,nt,nt,2%,-2%,-3%
Fc1cccc2sc(Nc3nc4ccccc4s3)nc12,i,4.5µM*,7.1µM*,74%,-23%,0%
Cc1c(C(=O)NCC(C)(C)CN(C)C)cnn1-c1nccc(-c2ccccc2F)n1,i,nt,nt,nt,nt,nt
C#CCN(Cc1nc(N2CCOCC2)c2ccc(Cl)cc2n1)Cc1ccco1,i,nt,nt,nt,nt,nt
COCc1c(C(=O)NC2CCOC(C)(C)C2)cnn1-c1nccc(-c2cccs2)n1 (centres undefined),i,nt,nt,nt,nt,nt
NC(=S)N1CCCc2ccccc21,i,6.3µM*,?,-17%,12%,4%
COc1cccc(-c2cn(-c3cccc(C(F)(F)F)c3)c(=S)[nH]2)c1,i,3.2µM*,?,-1%,-11%,1%
